Source: PubChem BioAssay (NCATS)
Results filed as inconclusive are left out. The source made the active and inactive calls. The call rests on the fitted dose curve; in most records, active means well fitted cell-killing curve with a large enough effect; inconclusive means small, poorly fitted or top-dose-only effect, or effect the other way; inactive means flat fitted curve, though single readings scatter.

Tests used:
Test in all cases: Primary qHTS to identify gynecologic anti-cancer compounds using libraries of approved drugs and bioactive compounds (AID 1345084); further: nearly all actives have a fitted effect of over 55% in size
C33A = conditions: Gynecologic cancer cell panel viability, ATPlite luminescence, 48 h; series mostly up to 57.5 µM
Procedure, shortened: (§1)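 Five-concentration response, 48 h; readout is ATP-driven luciferase luminescence.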

CAOV3 = conditions: Gynecologic cancer cell panel viability, ATPlite luminescence, 48 h; series mostly up to 57.5 µM
Procedure, shortened: as §1

CASKI = conditions: Gynecologic cancer cell panel viability, ATPlite luminescence, 48 h; series mostly up to 57.5 µM
Procedure, shortened: as §1

Es-2 = conditions: Gynecologic cancer cell panel viability, ATPlite luminescence, 48 h; series mostly up to 57.5 µM
Procedure, shortened: as §1

HeLa = conditions: Gynecologic cancer cell panel viability, ATPlite luminescence, 48 h; series mostly up to 57.5 µM
Procedure, shortened: as §1

Hek293T = conditions: Gynecologic cancer cell panel viability, ATPlite luminescence, 48 h, control line for the selectivity index; series mostly up to 57.5 µM
Procedure, shortened: as §1

JEG-3 = conditions: Gynecologic cancer cell panel viability, ATPlite luminescence, 48 h; series mostly up to 57.5 µM
Procedure, shortened: as §1

OV90 = conditions: Gynecologic cancer cell panel viability, ATPlite luminescence, 48 h; series mostly up to 57.5 µM
Procedure, shortened: as §1

Measured: Potency

COc1ccccc1N1CCN(CC[C@@](C)(C(=O)C2CCCCC2)c2ccccc2)CC1
inactive: C33A | CAOV3 | CASKI | Es-2 | HeLa | Hek293T | JEG-3 | OV90

O=C(C(Cc1cccc(C(F)(F)F)c1)NS(=O)(=O)c1cc(F)c2c(c1)CCNC2)N1CCCC1 (configuration not stated)
inactive: C33A | CAOV3 | CASKI | Es-2 | HeLa | Hek293T | JEG-3 | OV90

N#Cc1ccc(COC[C@H]2O[C@@H](n3c(NCc4ccc(Cl)c(Cl)c4)nc4c(N)ncnc43)[C@H](O)[C@@H]2O)cc1
inactive: C33A | CAOV3 | CASKI | Es-2 | HeLa | Hek293T | JEG-3 | OV90

O=C(O)c1cc(N(Cc2ccc(C3CCCCC3)cc2)C(=O)c2ccc(Oc3ccccc3)cc2)ccc1O
inactive: C33A | CAOV3 | CASKI | Es-2 | HeLa | Hek293T | JEG-3 | OV90

CCC(C)c1ccc(NC(=O)Cn2cnc3c2c(=O)n(C)c(=O)n3C)cc1 (configuration not stated)
inactive: C33A | CAOV3 | CASKI | Es-2 | HeLa | Hek293T | JEG-3 | OV90

CC1(C)CCCC2(C)C1C(=O)C=C(C(=O)O)C2(O)C(=O)O (configuration not stated)
inactive: C33A | CAOV3 | CASKI | Es-2 | HeLa | Hek293T | JEG-3 | OV90

CC(C)(C)c1ccc(C(=O)Nc2cc(Cl)c(Br)cc2C(=O)O)cc1
inactive: C33A | CAOV3 | CASKI | Es-2 | HeLa | Hek293T | JEG-3 | OV90

COc1cc(C(=O)NCC2(N(C)C)CCCC2)cc(OC)c1OCc1ccccc1
inactive: C33A | CAOV3 | CASKI | Es-2 | HeLa | Hek293T | JEG-3 | OV90

O=C(c1ccccn1)N(Cc1cccs1)C1(C(=O)NC2CCCCC2)CCCCC1
inactive: C33A | CAOV3 | CASKI | Es-2 | HeLa | Hek293T | JEG-3 | OV90

Cc1cc(C)cc(-c2cnc3cc(Cl)c(-c4cccc(O)c4)cc3c2OCCCN)c1
inactive: C33A | CAOV3 | CASKI | Es-2 | HeLa | Hek293T | JEG-3 | OV90

Cc1ccnn1-c1ccc(C(=O)N2CCN(S(=O)(=O)c3ccc(Cl)c(C(F)(F)F)c3)CC2)cc1
inactive: C33A | CAOV3 | CASKI | Es-2 | HeLa | Hek293T | JEG-3 | OV90

OC(c1ccc(-c2ccc(CN3CCN(Cc4ccncc4)CC3)cc2)c(F)c1)(C(F)(F)F)C(F)(F)F
inactive: C33A | CAOV3 | CASKI | Es-2 | HeLa | Hek293T | JEG-3 | OV90

CN(C)CCOc1cc(NS(=O)(=O)c2c(Cl)cc(C(F)(F)F)cc2Cl)ccc1Cl
inactive: C33A | CAOV3 | CASKI | Es-2 | HeLa | Hek293T | JEG-3 | OV90

Cc1cccc(CC(=O)N2CCc3c2ccc(-c2cn(C)c4ncnc(N)c24)c3F)n1
inactive: C33A | CAOV3 | CASKI | Es-2 | HeLa | Hek293T | JEG-3 | OV90

Cc1noc(-c2ccc(-c3ccc(CC(=O)O)cc3)cc2)c1NC(=O)O[C@H](C)c1ccccc1Cl
inactive: C33A | CAOV3 | CASKI | Es-2 | HeLa | Hek293T | JEG-3 | OV90

COc1cc(NC(=O)c2cc(C3CC3)on2)c(OC)cc1Cl
inactive: C33A | CAOV3 | CASKI | Es-2 | HeLa | Hek293T | JEG-3 | OV90

Cc1ccc(CNc2ncnc3ccc(-c4ccc(CO)o4)cc23)o1
inactive: C33A | CAOV3 | CASKI | Es-2 | HeLa | Hek293T | JEG-3 | OV90

CC(=O)OC1C(O)CC2(C)C(CCC3(C)C2CC=C2C4C5(CCC(CO[C@@H]6O[C@H](CO)[C@@H](O)[C@H](O)[C@H]6O)(OC5=O)C4(C)O)C(O)CC23C)C1(C)C (some centres not stated)
inactive: C33A | CAOV3 | CASKI | Es-2 | HeLa | Hek293T | JEG-3 | OV90

C=C(CCC1C(C)(O)CCC2C(C)(C)C(O)CCC12C)C(O)CO (configuration not stated)
inactive: C33A | CAOV3 | CASKI | Es-2 | HeLa | Hek293T | JEG-3 | OV90

CNCc1cc(-c2ccccc2F)n(S(=O)(=O)c2cccnc2)c1
inactive: C33A | CAOV3 | CASKI | Es-2 | HeLa | Hek293T | JEG-3 | OV90

CC[C@@H](Nc1c(Nc2cccc(C(=O)N(C)C)c2O)c(=O)c1=O)c1cc(C(C)C)co1
inactive: C33A | CAOV3 | CASKI | Es-2 | HeLa | Hek293T | JEG-3 | OV90

CCN1CCN(Cc2ccc(C(=O)Nc3ccc(C)c(Oc4ccc5c(c4)CC(=O)N5)c3)cc2C(F)(F)F)CC1
inactive: C33A | CAOV3 | CASKI | Es-2 | HeLa | Hek293T | JEG-3 | OV90

CN1CCN(c2ccc(-c3cccc(CN4CCOCC4)c3)cc2NC(=O)c2c[nH]c(=O)cc2C(F)(F)F)CC1
inactive: C33A | CAOV3 | CASKI | Es-2 | HeLa | Hek293T | JEG-3 | OV90

CC(=O)O[C@@H]1CC[C@@]2(C)[C@H](CC[C@@H]3[C@@H]2C[C@H](OC(C)=O)[C@]2(C)[C@@H](C(C)=O)CC[C@@H]32)C1
inactive: C33A | CAOV3 | CASKI | Es-2 | HeLa | Hek293T | JEG-3 | OV90

Cn1cc(-c2ccc3c(c2)CCN3C(=O)Cc2cccc(C(F)(F)F)c2)c2c(N)ncnc21
inactive: C33A | CAOV3 | CASKI | Es-2 | HeLa | Hek293T | JEG-3 | OV90

C/C(=C\CO[C@@H]1O[C@H](CO[C@H]2OC[C@](O)(CO)[C@H]2O)[C@@H](O)[C@H](O)[C@H]1O)C(C)(C)O
inactive: C33A | CAOV3 | CASKI | Es-2 | HeLa | Hek293T | JEG-3 | OV90

O=C(NCCN1CCN(c2cccc3c2OCCO3)CC1)c1ccc(F)cc1
inactive: C33A | CAOV3 | CASKI | Es-2 | HeLa | Hek293T | JEG-3 | OV90

C=C1C(=O)O[C@@H]2/C=C(\CO)CC/C=C(\CO)[C@H](OC(C)=O)C(OC(=O)C(C)CC)C12 (some centres not stated)
inactive: C33A | CAOV3 | CASKI | Es-2 | HeLa | Hek293T | JEG-3 | OV90

CC(C)(N)c1ncc(-c2ccc(OC(F)(F)F)cc2)[nH]1
inactive: C33A | CAOV3 | CASKI | Es-2 | HeLa | Hek293T | JEG-3 | OV90

O=C(O)C1=CO[C@@H](O[C@@H]2O[C@H](CO)[C@@H](O)[C@H](O)[C@H]2O)[C@@H]2C(CO)=CC[C@H]12
inactive: C33A | CAOV3 | CASKI | Es-2 | HeLa | Hek293T | JEG-3 | OV90

O=C(NCc1ccccc1-c1ccccc1C(=O)NCCc1ccccn1)OCc1ccccc1
inactive: C33A | CAOV3 | CASKI | Es-2 | HeLa | Hek293T | JEG-3 | OV90

COc1cc(-c2nc(N[C@H](CO)Cc3ccccc3)ccc2C(=O)NCCOc2ccccc2)cc(OC)c1OC
inactive: C33A | CAOV3 | CASKI | Es-2 | HeLa | Hek293T | JEG-3 | OV90

C=C(C)C(=O)O[C@H]1/C(C=O)=C\CC/C(CO)=C/[C@H]2OC(=O)C(=C)[C@@H]2[C@@H]1OC
inactive: C33A | CAOV3 | CASKI | Es-2 | HeLa | Hek293T | JEG-3 | OV90

CC1OC(=O)C[C@@H]2C(C(=O)O)=CO[C@@H](O[C@H]3O[C@H](CO)[C@@H](O)[C@H](O)[C@H]3O)[C@H]12 (some centres not stated)
inactive: C33A | CAOV3 | CASKI | Es-2 | HeLa | Hek293T | JEG-3 | OV90

CCOC(=O)N1CCC(CN(Cc2ccc(Cl)cc2)Cc2ccc([N+](=O)[O-])s2)C1 (configuration not stated)
inactive: C33A | CAOV3 | CASKI | Es-2 | HeLa | Hek293T | JEG-3 | OV90

CN(C)CC#CCCC(=O)C(O)(c1ccccc1)C1CCC1 (configuration not stated)
inactive: C33A | CAOV3 | CASKI | Es-2 | HeLa | Hek293T | JEG-3 | OV90

Cc1ccnc(NC(=O)C(C)c2cccc(C(=O)c3ccccc3)c2)c1 (configuration not stated)
inactive: C33A | CAOV3 | CASKI | Es-2 | HeLa | Hek293T | JEG-3 | OV90

COC1CCN(C(=O)c2cc(Cc3n[nH]c(=O)c4ccccc34)ccc2F)CC1
inactive: C33A | CAOV3 | CASKI | Es-2 | HeLa | Hek293T | JEG-3 | OV90

CC(=O)OC1CC(C)C2(CCC3(CC(=O)OC3O)O2)C2(C)CCCC(C)(C)C12 (configuration not stated)
inactive: C33A | CAOV3 | CASKI | Es-2 | HeLa | Hek293T | JEG-3 | OV90

C=C1C(=O)OC[C@@H]1C/C=C(\C)CC1CC(C)C(=O)O1 (some centres not stated)
inactive: C33A | CAOV3 | CASKI | Es-2 | HeLa | Hek293T | JEG-3 | OV90

C[C@@H]1CC[C@@]23CC[C@]4(C)[C@@](C=CC5[C@@]6(C)CC[C@H](O)C(C)(C)C6CC[C@]54C)(OC2=O)C3[C@H]1C (some centres not stated)
inactive: C33A | CAOV3 | CASKI | Es-2 | HeLa | Hek293T | JEG-3 | OV90

CC(C)=CCC[C@](C)(O[C@@H]1O[C@H](CO[C@@H]2OC[C@@H](O)[C@H](O)[C@H]2O)[C@@H](O)[C@H](O)[C@H]1O)[C@H]1CC[C@]2(C)[C@@H]1[C@H](O)C[C@@H]1[C@@]3(C)CC[C@H](O[C@@H]4O[C@H](CO)[C@@H](O)[C@H](O)[C@H]4O)C(C)(C)[C@@H]3CC[C@]12C
inactive: C33A | CAOV3 | CASKI | Es-2 | HeLa | Hek293T | JEG-3 | OV90

O=C(Nc1ccc(C(F)(F)F)cn1)N1CCN(c2ncccc2C(F)(F)F)CC1
inactive: C33A | CAOV3 | CASKI | Es-2 | HeLa | Hek293T | JEG-3 | OV90

C=C1/C(=C/C=C2\CCC[C@]3(C)[C@@H]([C@H](C)/C=C/[C@@H](C)C(C)C)CC[C@@H]23)C[C@@H](O)C[C@@H]1O
inactive: C33A | CAOV3 | CASKI | Es-2 | HeLa | Hek293T | JEG-3 | OV90
